# From PubChem BioAssay (NCI)
# Compounds without any hit were thinned out: in the full panel of roughly 79,000, 15% have a hit. A number with no mark means an inactive call. Calls of active or inactive are those of the source. No stated cut-off is given here; in the data, active means growth inhibition above about 70%; inactive means the rest.
# What was measured:
# [1] = NCI Yeast Anticancer Drug Screen. Data for the rad52 strain (AID 147);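 further: 0% = growth of vehicle-treated control cultures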; conditions: S. cerevisiae rad52 mutant growth inhibition, hits give high values
# Method in brief: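 Yeast strain carrying a DNA damage repair alteration was exposed to test compounds. Growth inhibition was measured relative to vehicle-treated controls.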
# [2] = NCI Yeast Anticancer Drug Screen. Data for the wt1 strain (AID 149);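 further: 0% = growth of vehicle-treated wt1 cultures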; conditions: S. cerevisiae wt1 strain (SPY 50644) growth inhibition, hits give high values
# Method in brief: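 wt1 strain grown with compound or vehicle; inhibition taken from the growth difference.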
# [3] = NCI Yeast Anticancer Drug Screen. Data for the rad50EPP+ strain (AID 151);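 further: 0% = growth of vehicle-treated control cultures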; conditions: S. cerevisiae rad50 mutant strain, hits give high values
# Method in brief: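 Yeast strain carrying rad50 alteration (rad50EPP+) exposed to compounds; growth inhibition measured relative to vehicle-treated controls.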
# [4] = NCI Yeast Anticancer Drug Screen. Data for the mgt1 strain (AID 153); conditions: S. cerevisiae mgt1 mutant growth inhibition, hits give high values
# Method in brief: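 Yeast mgt1 strain (DNA repair/cell-cycle alteration panel) exposed to compounds; growth inhibition measured relative to vehicle-treated controls.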
# [5] = NCI Yeast Anticancer Drug Screen. Data for the rad50 strain (AID 155);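 further: 0% = growth of vehicle-only cultures of the same strain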; conditions: S. cerevisiae rad50 strain growth inhibition, hits give high values
# Method in brief: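 DNA repair mutant yeast, compound exposure, growth read-out; inhibition is taken relative to vehicle.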
# [6] = NCI Yeast Anticancer Drug Screen. Data for the mec2-1 strain (AID 157); conditions: S. cerevisiae mec2-1 strain, hits give high values
# Method in brief: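 mec2-1 yeast strain, carrying an alteration in DNA damage repair or cell cycle control, was exposed to compounds; growth inhibition was measured relative to vehicle-treated controls.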
# [7] = NCI Yeast Anticancer Drug Screen. Data for the rad14 strain (AID 159);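 further: 0% = growth of vehicle-treated control cultures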; conditions: S. cerevisiae rad14 strain growth inhibition, hits give high values
# Method in brief: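 DNA repair-defective yeast, compound-exposed; % growth inhibition derived by comparison with vehicle-treated controls.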
# [8] = NCI Yeast Anticancer Drug Screen. Data for the sgs1 mgt1 strain (AID 161);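 further: 0% = growth of cultures given vehicle only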; conditions: S. cerevisiae sgs1 mgt1 strain, hits give high values
# Method in brief: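 Percent growth inhibition was derived by comparing compound-exposed mutant yeast with vehicle-exposed cultures. The strain carries alterations in DNA damage repair.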
# [9] = NCI Yeast Anticancer Drug Screen. Data for the CLN2oe strain (AID 163);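 further: 0% = growth of vehicle-only control cultures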; conditions: S. cerevisiae CLN2oe strain, hits give high values
# Method in brief: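 Yeast cells carrying a defined cell-cycle control alteration were exposed to test compounds. Growth inhibition was scored against vehicle-treated control cultures.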
# [10] = NCI Yeast Anticancer Drug Screen. Data for the cln2 rad14 strain (AID 165);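 further: 0% = growth equal to vehicle treated cultures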; conditions: S. cerevisiae cln2 rad14 strain, hits give high values
# Method in brief: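 Yeast carrying cln2 and rad14 alterations (cell cycle control and DNA damage repair) were exposed to compounds. Growth inhibition was measured against vehicle-treated controls.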
# [11] = NCI Yeast Anticancer Drug Screen. Data for the bub3 strain (AID 167); conditions: S. cerevisiae bub3 mutant strain, hits give high values
# Method in brief: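 In this screen, a yeast mutant lacking normal mitotic checkpoint function is challenged with compound. Relative growth versus vehicle gives the inhibition value.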
# [12] = NCI Yeast Anticancer Drug Screen. Data for the mlh1 strain (AID 171);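 further: 0% = growth of vehicle-treated control cultures of the same strain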; conditions: S. cerevisiae mlh1 strain growth inhibition, hits give high values
# Method in brief: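 Yeast carrying a defined genetic alteration in DNA damage repair or cell cycle control were exposed to test compounds. Growth inhibition was measured relative to vehicle-treated controls.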
# [13] = NCI Yeast Anticancer Drug Screen. Data for the sgs1 strain (AID 173);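 further: 0% = growth of vehicle-only control cultures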; conditions: S. cerevisiae sgs1 mutant, hits give high values
# Method in brief: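 Yeast mutant strains carrying defined defects in DNA damage repair or cell cycle control were exposed to test compounds. Growth inhibition was scored against vehicle-treated controls.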
# [14] = NCI Yeast Anticancer Drug Screen. Data for the mlh1 rad18 strain (AID 175); conditions: S. cerevisiae mlh1 rad18 strain growth inhibition, hits give high values
# Method in brief: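 Growth inhibition of the yeast strain was measured after compound exposure and expressed relative to vehicle-treated controls. The strain carries defined defects in DNA damage repair.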
# [15] = NCI Yeast Anticancer Drug Screen. Data for the rad18 strain (AID 177); conditions: S. cerevisiae rad18 mutant growth inhibition, hits give high values
# Method in brief: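 Yeast carrying a defined DNA damage repair alteration were exposed to compounds. Growth inhibition was expressed relative to vehicle-treated controls.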
# [16] = at 5.0 µM (retest, dose inferred, filed as 0.5)
# [17] = at 50.0 µM (retest, dose inferred, filed as 5.0)
structure (smiles),measurement,setting,value
O=C1c2ccccc2-c2cc3ccccc3c(=O)n21,growth inhibition,[1]; at 1.2 µM,32%
same,growth inhibition,[1]; at 3.7 µM,64%
same,growth inhibition,[1]; at 11.0 µM,91% (active)
same,growth inhibition,[1]; at 33.0 µM,93% (active)
same,growth inhibition,[1]; at 100.0 µM,87% (active)
same,growth inhibition,[2]; at 1.2 µM,-21%
same,growth inhibition,[2]; at 3.7 µM,0%
same,growth inhibition,[2]; at 11.0 µM,31%
same,growth inhibition,[2]; at 33.0 µM,58%
same,growth inhibition,[2]; at 100.0 µM,51%
same,growth inhibition,[3]; at 1.2 µM,41%
same,growth inhibition,[3]; at 3.7 µM,76% (active)
same,growth inhibition,[3]; at 11.0 µM,90% (active)
same,growth inhibition,[3]; at 33.0 µM,92% (active)
same,growth inhibition,[3]; at 100.0 µM,80% (active)
same,growth inhibition,[4]; at 1.2 µM,12%
same,growth inhibition,[4]; at 3.7 µM,2%
same,growth inhibition,[4]; at 11.0 µM,37%
same,growth inhibition,[4]; at 33.0 µM,71% (active)
same,growth inhibition,[4]; at 100.0 µM,76% (active)
same,growth inhibition,[5]; at 1.2 µM,32%
same,growth inhibition,[5]; at 3.7 µM,64%
same,growth inhibition,[5]; [16],1%
same,growth inhibition,[5]; at 11.0 µM,88% (active)
same,growth inhibition,[5]; at 33.0 µM,89% (active)
same,growth inhibition,[5]; [17],92% (active)
same,growth inhibition,[5]; at 50.0 µM,91.7% (active)
same,growth inhibition,[5]; at 100.0 µM,84% (active)
same,growth inhibition,[6]; at 1.2 µM,13%
same,growth inhibition,[6]; at 3.7 µM,19%
same,growth inhibition,[6]; [16],-14%
same,growth inhibition,[6]; at 11.0 µM,48%
same,growth inhibition,[6]; at 33.0 µM,70% (active)
same,growth inhibition,[6]; [17],41%
same,growth inhibition,[6]; at 50.0 µM,85.3% (active)
same,growth inhibition,[6]; at 100.0 µM,77% (active)
same,growth inhibition,[7]; at 1.2 µM,11%
same,growth inhibition,[7]; at 3.7 µM,20%
same,growth inhibition,[7]; at 11.0 µM,42%
same,growth inhibition,[7]; at 33.0 µM,66%
same,growth inhibition,[7]; at 100.0 µM,69%
same,growth inhibition,[8]; [16],9%
same,growth inhibition,[8]; [17],46%
same,growth inhibition,[8]; at 50.0 µM,81% (active)
same,growth inhibition,[9]; at 1.2 µM,1%
same,growth inhibition,[9]; at 3.7 µM,4%
same,growth inhibition,[9]; at 11.0 µM,23%
same,growth inhibition,[9]; at 33.0 µM,51%
same,growth inhibition,[9]; at 100.0 µM,68%
same,growth inhibition,[10]; [16],22%
same,growth inhibition,[10]; [17],15%
same,growth inhibition,[10]; at 50.0 µM,14.3%
same,growth inhibition,[11]; at 1.2 µM,3%
same,growth inhibition,[11]; at 3.7 µM,2%
same,growth inhibition,[11]; [16],-2%
same,growth inhibition,[11]; at 11.0 µM,10%
same,growth inhibition,[11]; at 33.0 µM,68%
same,growth inhibition,[11]; [17],56%
same,growth inhibition,[11]; at 50.0 µM,84.5% (active)
same,growth inhibition,[11]; at 100.0 µM,72% (active)
same,growth inhibition,[12]; at 1.2 µM,4%
same,growth inhibition,[12]; at 3.7 µM,19%
same,growth inhibition,[12]; at 11.0 µM,66%
same,growth inhibition,[12]; at 33.0 µM,74% (active)
same,growth inhibition,[12]; at 100.0 µM,63%
same,growth inhibition,[13]; at 1.2 µM,22%
same,growth inhibition,[13]; at 3.7 µM,14%
same,growth inhibition,[13]; at 11.0 µM,47%
same,growth inhibition,[13]; at 33.0 µM,76% (active)
same,growth inhibition,[13]; at 100.0 µM,77% (active)
same,growth inhibition,[14]; [16],-13%
same,growth inhibition,[14]; [17],63%
same,growth inhibition,[14]; at 50.0 µM,81% (active)
same,growth inhibition,[15]; at 1.2 µM,-22%
same,growth inhibition,[15]; at 3.7 µM,-17%
same,growth inhibition,[15]; at 11.0 µM,28%
same,growth inhibition,[15]; at 33.0 µM,63%
same,growth inhibition,[15]; at 100.0 µM,59%
CCCCCCCCCC(=O)N(CCC)CCC,growth inhibition,[1]; at 1.2 µM,-11%
same,growth inhibition,[1]; at 3.7 µM,-15%
same,growth inhibition,[1]; at 11.0 µM,-19%
same,growth inhibition,[1]; at 33.0 µM,42%
same,growth inhibition,[1]; at 100.0 µM,96% (active)
same,growth inhibition,[2]; at 1.2 µM,-10%
same,growth inhibition,[2]; at 3.7 µM,-10%
same,growth inhibition,[2]; at 11.0 µM,-17%
same,growth inhibition,[2]; at 33.0 µM,79% (active)
same,growth inhibition,[2]; at 100.0 µM,98% (active)
same,growth inhibition,[3]; at 1.2 µM,1%
same,growth inhibition,[3]; at 3.7 µM,9%
same,growth inhibition,[3]; at 11.0 µM,11%
same,growth inhibition,[3]; at 33.0 µM,43%
same,growth inhibition,[3]; at 100.0 µM,77% (active)
same,growth inhibition,[4]; at 1.2 µM,-14%
same,growth inhibition,[4]; at 3.7 µM,-20%
same,growth inhibition,[4]; at 11.0 µM,-25%
same,growth inhibition,[4]; at 33.0 µM,0%
same,growth inhibition,[4]; at 100.0 µM,96% (active)
same,growth inhibition,[5]; at 1.2 µM,2%
same,growth inhibition,[5]; at 3.7 µM,-8%
same,growth inhibition,[5]; [16],97% (active)
same,growth inhibition,[5]; at 11.0 µM,-2%
same,growth inhibition,[5]; at 33.0 µM,48%
same,growth inhibition,[5]; [17],96% (active)
same,growth inhibition,[5]; at 50.0 µM,90.9% (active)
same,growth inhibition,[5]; at 100.0 µM,97% (active)
same,growth inhibition,[6]; at 1.2 µM,-4%
same,growth inhibition,[6]; at 3.7 µM,1%
